Only some compounds are listed: those with a hit (about 2.4% of all), similar ones and a draw of the others.
GLP1R cytotox: cytotoxicity in counter-screen for GLP-1R inverse agonists. AID 624418. HEK293 cAMP-luciferase reporter cells, luminescence, 24 h. 0.13% of 410,000 active. Potency, µM (highest dose often 38.3 µM), inactives show top-dose activity change, negative = inhibition, most hits filed as inhibitors;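 also: loss of luciferase light is scored as toxicity; potency is read from the fitted curve at half-maximal effect; % is scaled to controls: 0 for no effect and ±100 for the full control effect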
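Seeding density was 200 cells/uL; after overnight-length (12 h) culture, 23 nL compounds went on for 24 h at 37 °C. Readout used a luciferase detection reagent, luminescence taken after 12 min at room temperature.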
TRHR agonist: TRH receptor (human) agonism; P34981; TRHR cells, calcium flux fluo-8, FDSS agonist mode; activation, % at 2 µM; 0.18% of 360,000 active; AID 493084; in the data active = activation above about 30%; also: 0% is about no effect
Target sequence (P34981 whole entry, looked up): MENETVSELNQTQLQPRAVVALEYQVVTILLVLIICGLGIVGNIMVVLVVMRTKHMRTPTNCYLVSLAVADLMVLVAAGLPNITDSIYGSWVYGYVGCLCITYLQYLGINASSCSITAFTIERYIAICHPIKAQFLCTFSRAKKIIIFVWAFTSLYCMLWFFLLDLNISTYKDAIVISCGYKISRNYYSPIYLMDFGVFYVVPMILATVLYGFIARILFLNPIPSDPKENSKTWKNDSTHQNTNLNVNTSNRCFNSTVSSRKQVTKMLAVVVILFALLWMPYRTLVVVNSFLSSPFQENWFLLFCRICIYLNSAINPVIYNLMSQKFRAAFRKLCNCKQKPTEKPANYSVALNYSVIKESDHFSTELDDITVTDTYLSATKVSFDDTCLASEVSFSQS
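TRHR-expressing cells loaded with fluo-8 calcium dye; 23 nL library compound pin-transferred, kinetic FDSS fluorescence (Ex 480/Em 530) recorded about 180 s for agonist-induced calcium release, before a 10 nM TRH EC20 addition for potentiator mode.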
PTHR1 ag: PTHR1 (human) receptor agonism; HEK293 GP2 PTHR1 cells, GloSensor cAMP luminescence, 1 h; 0.075% of 410,000 active; Potency, µM (highest dose often 115 µM), without a hit: at the highest dose activation, hits mostly activators; AID 743266; Q03431; also: potency is read from the fitted curve at half-maximal effect; nearly all actives have a fitted effect of over 55% in size
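HEK-293-derived GP2 cells expressing PTHR1 and a GloSensor cAMP reporter, 3,000/well, plated overnight, given luciferin plus IBMX (each 0.5 mM as added) for 1 h at 37 °C, then compound for 1 h at 37 °C. Luminescence was read after 15 min at room temperature.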
GLP1R ag: GLP-1 receptor (human) agonism. 0.007% of 380,000 active. Potency, µM (doses to about 45.6 µM), inactives show top-dose activation, hits mostly activators. P43220. HEK293 GLP-1R CRE-luciferase, luminescence, 4-6 h; cells express a hypersensitive GLP-1R form. AID 624172; also: potency is read from the fitted curve at half-maximal effect; % of control where 0% means no effect
GLP1R inv ag: GLP-1 receptor (human) inverse agonism. P43220. HEK293 GLP-1R CRE-luciferase, luminescence, 24 h; GLP-1R form is constitutively active. Potency, µM (highest dose often 38.3 µM), for inactives: top-dose activity change, negative = inhibition, hits mostly inhibitors. 1.6% of 410,000 active. AID 624417; also: potency is read from the fitted curve at half-maximal effect; % is scaled to controls: 0 for no effect and ±100 for the full control effect; nearly all actives have a fitted effect of over 55% in size
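GLP-1R inverse agonism mode: basal reporter luminescence in engineered HEK293 cells measured after one day of compound exposure at 37 deg C, with a 12 min room-temperature detection step.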
TRHR enhancer: allosteric enhancers of human TRH receptor; P34981; TRHR cells, fluo-8 calcium fluorescence, EC20 TRH enhancement; enhancement, % at 2 µM; 0.66% of 360,000 active; in the data active = enhancement above about 30%; also: 0% is about no effect
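TRHR-expressing cells loaded with fluo-8 calcium dye were read kinetically (ex 480/em 530) during compound addition, then stimulated with an EC20 of TRH (10 nM final). Enhancement of the Gq-mediated intracellular calcium response was scored.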
* = called active by the depositor; i = inactive; ? = inconclusive; · = not tested or not shown; [ ] = another dose, or the depositor's remark. Unless noted, calls follow the shape of the dose curve; as a rule, active = well fitted curve in the direction sought with a large enough effect; inconclusive = small, poorly fitted or top-dose-only effect, or another doubt; inactive = no such curve, though single readings can be large; an effect the other way counts as inactive or inconclusive.

SMILES	GLP1R cytotox	TRHR agonist	PTHR1 ag	GLP1R ag	GLP1R inv ag	TRHR enhancer
COC(=O)CSc1nc2sc3c(c2c(=O)n1-c1ccc(OC)cc1)CCN(C)C3	7%	2	i	12%	5%	33*
COc1cc(CNC(=O)Nc2nc(C(N)c3ccccc3)cs2)cc(OC)c1OC (configuration not stated)	8%	·	-9%	5%	6%	·
CSC1=NSC2=NC(=O)/C(=C/c3coc4ccccc4c3=O)C(=N)N12	8%	78*	-41%	-7%	-19%	14
O=C1NCCN(Cc2ccc(Cl)c(F)c2)C1CC(=O)N1CCCCO1 (configuration not stated)	-19%	0	i	-9%	11%	3
C=CC[C@@H](CC(=O)N(CCO)Cc1ccccc1)C(=O)N[C@@H](COC(=O)[C@@H](CC=C)CC(=O)OC(C)(C)C)Cc1c[nH]c2ccccc12	?	·	3%	-3%	10µM*	·
COc1ccc(Cn2c(O)c(C=Nc3ccc(O)cc3)c3ccccc3c2=O)cc1	-4%	2	-3%	0%	8.9µM*	-1
Oc1c(C=Nc2ccc(Cl)cn2)sc2ccccc12	-5%	11	-20%	9%	16%	-2
CC1CCCC(C)N1C(=O)COC(=O)CNC(=O)c1ccc(Cl)cc1Cl (configuration not stated)	4%	0	-19%	-1%	10%	34*
Cc1ccccc1NC(=O)CN1CCCC1	1%	·	-23%	-6%	9%	·
CCCCCCCCCOC(=O)C(CC(=O)O)N1CCOCC1 (configuration not stated)	-12%	1	-5%[57.5 µM]	2%	-16%	-3
O=C(NC(=S)N1CCN(c2nc(-c3ccccc3)cs2)CC1)c1cccnc1	-15%	0	-25%	-35%	8.9µM*	-17
CC1Cc2cc(/C=C3/SC(=S)NC3=O)ccc2O1 (configuration not stated)	10µM*	0	-58%	3%	?	5
CC1CC(C)CN(CCCNC(=O)CC2Oc3ccccc3NC2=O)C1 (configuration not stated)	2%	0	i	2%	-10%	2
CCNC1=C(Cl)C(=O)c2ccccc2C1=O	?	-1	-28%[57.5 µM]	-3%	?	-5
CCCCN(C=O)c1c(CC)nc2ccc(C(=O)NCCc3c[nH]c4ccccc34)cn12	-10%	·	-23%	8%	2%	·
O=C(N/N=C\c1coc2ccccc2c1=O)c1ccco1	2%	-1	i	-1%	8%	-1
Cc1ccc(NC(=O)CN2CCc3cc4c(cc3C2C)OCCCO4)cc1 (configuration not stated)	-1%	0	-7%	11%	?	-5
COc1cc(-c2nc3ccc(C)cn3c2Nc2ccc(Cl)cc2)ccc1O	?	-1	-16%	·	3.5µM*	-1
CCOC(=O)CC(=O)CSc1nc2c(sc(=S)n2-c2ccc(OCC)cc2)c(=O)[nH]1	-25%	0	-24%	0%	?	1
COc1cc(C(c2nnnn2C2CCCC2)N2CCc3ccccc3C2)ccc1O (configuration not stated)	5%	0	i	9%	-15%	3
O=C(N/N=C/c1c[nH]c2ccccc12)C1CC1c1ccccc1 (configuration not stated)	1%[1.53 µM]	1	-89%	0%	?	5
CCCSc1ncc(Cl)c(C(=O)N(Cc2ccc(Cl)cc2)Cc2ccco2)n1	-15%	4	-38%	·	-79%	-10
CCn1c(=N)n(CC(O)COc2cccc(C)c2)c2ccccc21 (configuration not stated)	-25%	-1	i	-10%	0%	-3
COc1cccc(OC)c1OCCCCCCN1CCN(C)CC1	2%	0	i	-1%	-17%	-3
COc1cc(CNC2CCCC2)cc(Cl)c1OCc1ccccc1Cl	?	0	8%	-21%	8.9µM*	-9
O=C(NCc1nc(-c2ccccc2)no1)Nc1ccc(F)cc1	-7%	0	i	7%	?	40*

Compound activity deposited in PubChem BioAssay by National Center for Advancing Translational Sciences (NCATS).
